Reference: ChEMBL document CHEMBL3988442, “University of Dundee, Small-Polar-MMV Screening Library” (2021)
Among all 48,000 compounds or so, about 13,000 (27%) showed an effect of 50% or more. The list shows a part of the results.

Each compound was assayed on Wolbachia pipientis (assay: Anti-Wolbachia Cell-Based Screen). Settings: 5 µM.
Type: functional
Design: scale not given: in the data most compounds retested in dose-response had high values
For `COc1ccc(-c2n[nH]cc2CN(C)Cc2ccoc2)c(F)c1`, the “Percent Effect” value was 10.13%.
`Cc1noc(C2CCC3(CCN(C(=O)c4cc(C5CC5)on4)CC3)O2)n1` (configuration not stated) was tested, and the “Percent Effect” value was 104.1%.
With `CCC1CN(CC(=O)NCc2ccco2)CCO1` (configuration not stated) the “Percent Effect” value was -17.78%.
In the case of `O=S(=O)(Nc1ccc(N2CCOCC2)cc1)c1cccc(F)c1`, the “Percent Effect” value is reported as 2.423%.
`O=C(c1ccnn1-c1ccc2ccccn12)N1CCCC1` was tested, and the “Percent Effect” value was 84.68%.
For `COCCN1CCN(Cc2ccc(OCc3nccn3C)cc2)CC1`, the “Percent Effect” value was 100.2%.
`CC(=O)N1CCC2(CC1)CN(C(=O)c1cccc3[nH]ccc13)CCO2` was tested, and the “Percent Effect” value was -6.539%.
`Cc1ccc(C(=O)N2CCO[C@H]3[C@H](OCCN(C)C)CC[C@@H]32)cn1` was tested, and the “Percent Effect” value was 110.3%.
`O=S(=O)(c1cccnc1)N1CCN(CC(O)c2ccccc2)CC1` (configuration not stated) was tested, and the “Percent Effect” value was 2.359%.
For `O=C(N[C@@H]1CCN(c2nccc3ccccc23)C[C@H]1O)c1cnccn1`, the “Percent Effect” value was -5.026%.
With `NC(=O)C1CCN(CC(=O)NCCn2cc(Cl)cn2)CC1` the “Percent Effect” value was -2.539%.
With `Cc1ccc(S(=O)(=O)N2CCN(CCC#N)CC2)s1` the “Percent Effect” value was 7.923%.
`Cc1nc2n(n1)CC(NCC(=O)N(C)Cc1cccs1)CC2` (configuration not stated) was tested, and the “Percent Effect” value was 8.702%.
`CCn1nc(C(=O)N2CCNCC2C(=O)Nc2ccc(C)nc2)cc1C` (configuration not stated) was tested, and the “Percent Effect” value was -9.898%.
In the case of `COc1cc(CNc2cnn(C)c2)cc2c1OCCO2`, the “Percent Effect” value is reported as -0.1017%.
In the case of `Cc1ncc(CNCC2CCC(C(N)=O)CC2)n1-c1ccccc1` (configuration not stated), the “Percent Effect” value is reported as -1.319%.
`CC(C)N(C)C(=O)C1CCC(=O)N(CCc2cccc(F)c2)C1` (configuration not stated) was tested, and the “Percent Effect” value was -15.9%.
With `O=S(=O)(NCC(O)c1ccc(C(F)(F)F)cc1)C1CC1` (configuration not stated) the “Percent Effect” value was -5.07%.
`CCOC(=O)NC(CNC(=O)c1cccc(C)n1)CC(C)C` (configuration not stated) was tested, and the “Percent Effect” value was -0.9976%.
With `Cc1nn(C)c(Cl)c1C1CCCN1C(=O)c1cnc[nH]1` (configuration not stated) the “Percent Effect” value was 106.1%.
For `Cc1cccc(C(C)(C)CNC(=O)CN(C)S(=O)(=O)c2cccnc2)c1`, the “Percent Effect” value was 4.775%.
For `CC(C)N(C)CC(=O)NCC(O)c1cc2ccccc2s1` (configuration not stated), the “Percent Effect” value was -11.06%.
With `CCOC(C)c1nc(COc2nc(C)no2)cs1` (configuration not stated) the “Percent Effect” value was -4.126%.
With `Br.Cn1cc(CN2CCC(c3cc(COc4cccc(Cl)c4)[nH]n3)C2)cn1` (configuration not stated) the “Percent Effect” value was 108.1%.
`CC(=O)c1ccc(N2CCN(C(=O)NCc3cc[nH]n3)CC2)cc1` was tested, and the “Percent Effect” value was 106.6%.
With `Cc1nnc(CN(Cc2cccc(Br)c2)C2CC2)o1` the “Percent Effect” value was -10%.
With `CCn1cc(S(=O)(=O)Nc2cccnc2-n2cccn2)nc1C` the “Percent Effect” value was -8.927%.
For `CC(C)c1cc(C(=O)N2CCOCC2CC(=O)c2ccco2)nn1C` (configuration not stated), the “Percent Effect” value was 128.9%.
`COc1cccc(-c2noc(C3CCN(CC4CCCCC4)C3)n2)c1.Cl` (configuration not stated) was tested, and the “Percent Effect” value was 96.8%.
`O=C(COc1cc(Cl)cc(Cl)c1)NCc1nncn1C1CC1` was tested, and the “Percent Effect” value was 2.768%.
`COc1ccc(NC(=O)Cn2nc(C)c(C)cc2=O)cc1Cl` was tested, and the “Percent Effect” value was -5.001%.
With `Cc1cccc(SC2CCN(C(=O)CCCn3cnnn3)CC2)c1` the “Percent Effect” value was 97.25%.
For `CC(O)C(=O)N1CCC(c2nccn2Cc2cscn2)CC1` (configuration not stated), the “Percent Effect” value was -11.64%.
With `O=C(c1ccncn1)N1CCO[C@H]2[C@@H](OCc3cccnc3)CC[C@@H]21` the “Percent Effect” value was -20.63%.
For `NC(=O)c1cccc(CCNC(=O)N2Cc3ccccc3C2)c1`, the “Percent Effect” value was 2.881%.
For `CC[C@H]1COCCN1C(=O)CCCn1nnc(-c2ccc(F)cc2)n1`, the “Percent Effect” value was -1.392%.
`O=C(Nc1cccnc1)C1CCN(c2cc(-n3ccnc3)ncn2)CC1` was tested, and the “Percent Effect” value was 4.084%.
`O=C(CC1CC1)NC[C@]12COC[C@H]1CN(c1ncc(F)cn1)C2.O=C(O)C(F)(F)F` was tested, and the “Percent Effect” value was -10.91%.
For `CSc1c[nH]nc1NS(=O)(=O)c1cc(F)ccc1Cl`, the “Percent Effect” value was 16.47%.
In the case of `CN(c1ncnc2sccc12)C1CCCN(c2cccnn2)C1` (configuration not stated), the “Percent Effect” value is reported as 17%.
With `CC(c1ccccn1)N(C)Cc1ccc(CCC(C)(C)O)cc1` (configuration not stated) the “Percent Effect” value was 6.636%.
`CS(=O)(=O)N1CCc2ncc(CNC(=O)C3CCC3)n2CC1` was tested, and the “Percent Effect” value was 95.01%.
With `Cc1ccc(-n2cc(S(=O)(=O)Nc3cccc(C(=O)O)c3C)cn2)cc1` the “Percent Effect” value was 125.3%.
For `Cc1ccc2oc(=O)n(CCC(=O)N3CCN(C)C(=O)C3)c2c1`, the “Percent Effect” value was 7.292%.
With `c1csc(N2CCN(Cc3nnnn3C3CC3)CC2)n1` the “Percent Effect” value was -36.32%.
`CNC(=O)C1(C)CN(c2nc(C)cc(C)n2)CCO1` (configuration not stated) was tested, and the “Percent Effect” value was 133.8%.
For `Cc1nn(C)c(N(C)C)c1CNC(C)COc1ccc(F)cc1F` (configuration not stated), the “Percent Effect” value was 105.9%.
`CCOc1ccc(CN2C(=O)CC(C)(C(C)C)C2=O)nc1` (configuration not stated) was tested, and the “Percent Effect” value was -23.31%.
For `Cn1ccnc1CN1CCC2(CC1)CN(Cc1cccnc1)C(=O)CO2.O=C(O)C(F)(F)F.O=C(O)C(F)(F)F`, the “Percent Effect” value was -2.822%.
For `NC(=O)CN1CCC(C(=O)NCC(O)c2cccc(F)c2)CC1` (configuration not stated), the “Percent Effect” value was 3.405%.
`COCC(=O)N[C@H](C)c1onc(-c2ccc(OC)cc2)c1C(=O)O` was tested, and the “Percent Effect” value was 9.623%.
With `Cc1ccc(-c2noc([C@H](N)CC(C)C)n2)nn1` the “Percent Effect” value was 0.7851%.
With `Cc1noc([C@]23COC[C@H]2CN(C(=O)C2CCOCC2)C3)n1` the “Percent Effect” value was -8.72%.
For `Cc1ccc2cccc(S(=O)(=O)N(C)C3CCCN(C)C3)c2n1` (configuration not stated), the “Percent Effect” value was 110%.
`CNS(=O)(=O)c1ccc(CNC(=O)NCC2CCOC2)cc1` (configuration not stated) was tested, and the “Percent Effect” value was 7.061%.
With `Cc1nn(C)c(C)c1C1CCCN1C(=O)CCc1ccco1` (configuration not stated) the “Percent Effect” value was 103%.
`NC(=O)NC(=O)CCn1ccc(-c2ccc(F)cc2)n1` was tested, and the “Percent Effect” value was -9.81%.
With `CN1CCC(CNC(=O)NCc2ccc(N(C)C)cc2)CC1` the “Percent Effect” value was -5.904%.
For `CNS(=O)(=O)CC1CCCN1C(=O)c1ccc(C)c(C)c1` (configuration not stated), the “Percent Effect” value was 1.148%.
In the case of `CCN1CC(=O)c2sc(NC(C)C)nc2C1`, the “Percent Effect” value is reported as 96.98%.
For `COc1cc(OC)cc(-c2noc(C(N)CCSC)n2)c1` (configuration not stated), the “Percent Effect” value was 122.3%.
`CC(Cc1cccc(F)c1)C(=O)NS(=O)(=O)c1ccc(F)cc1` (configuration not stated) was tested, and the “Percent Effect” value was -6.109%.
In the case of `Cc1cccc2c1nc1n2[C@@H](CNC(=O)c2ccccn2)COC1`, the “Percent Effect” value is reported as -9.692%.
`Cc1c(Cl)cccc1NC(=O)c1nc[nH]n1` was tested, and the “Percent Effect” value was 83.83%.
With `CN(C)C(=O)NCc1nnn2c1CN(CC1CCOCC1)CCC2.O=C(O)C(F)(F)F` the “Percent Effect” value was 4.127%.
`COc1cccc(CNC(=O)CCOc2ccccc2C)c1` was tested, and the “Percent Effect” value was 9.384%.
With `CN(C)C(C(=O)N1CCN(CCn2cccc2)CC1)c1cccc(F)c1` (configuration not stated) the “Percent Effect” value was -3.926%.
For `Cc1noc(C)c1CN1C(=O)[C@H]2CC[C@@H]1CN(Cc1cccc(O)c1)C2`, the “Percent Effect” value was -12.83%.
For `Oc1cccc(CN2C[C@H]3CC[C@@H]2CN(Cc2ccc(F)cc2)C3)c1`, the “Percent Effect” value was 7.382%.
`NC(=O)C(NC(=O)COC1CCCCC1)c1ccccc1` (configuration not stated) was tested, and the “Percent Effect” value was -9.016%.
`Cc1ccsc1[C@@H]1CCN(C(=O)Cn2cc3ccccc3n2)C[C@H]1O` was tested, and the “Percent Effect” value was -6.576%.
In the case of `Cc1cccc(CN2CCc3ncnc(N4CCOCC4)c3CC2)n1.O=C(O)C(F)(F)F`, the “Percent Effect” value is reported as -7.957%.
